“And” between values parts separate entries of the source, which are not always exact repeats. Identical values can stand only once. Records with an inconclusive call do not appear. A call without a number means that no potency is given here. More than one record can exist for a structure, and the calls need not agree. The source made the active and inactive calls. Unless noted, calls come from the whole dose curve.
molecular target: Androgen receptor (Homo sapiens) (UniProt P10275); assay: qHTS assay to identify small molecule agonists of the androgen receptor (AR) signaling pathway in the presence of an antagonist (AID 1259381); settings: MDA-kb2 MMTV-luciferase, AR agonist + nilutamide, 16 h; series mostly up to 92.4 µM; activation: at the top concentration; note: nearly all actives have a fitted effect of over 15% in size
How it was run: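 Luminescent ONE-Glo read, 30min at room temperature, follows 16hr compound exposure (15 concentrations) of MDA-kb2 cells at 37C, 0% CO2, with nilutamide added at 3.0uM final.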

Sequence of Androgen receptor (Homo sapiens) (P10275 whole entry, looked up): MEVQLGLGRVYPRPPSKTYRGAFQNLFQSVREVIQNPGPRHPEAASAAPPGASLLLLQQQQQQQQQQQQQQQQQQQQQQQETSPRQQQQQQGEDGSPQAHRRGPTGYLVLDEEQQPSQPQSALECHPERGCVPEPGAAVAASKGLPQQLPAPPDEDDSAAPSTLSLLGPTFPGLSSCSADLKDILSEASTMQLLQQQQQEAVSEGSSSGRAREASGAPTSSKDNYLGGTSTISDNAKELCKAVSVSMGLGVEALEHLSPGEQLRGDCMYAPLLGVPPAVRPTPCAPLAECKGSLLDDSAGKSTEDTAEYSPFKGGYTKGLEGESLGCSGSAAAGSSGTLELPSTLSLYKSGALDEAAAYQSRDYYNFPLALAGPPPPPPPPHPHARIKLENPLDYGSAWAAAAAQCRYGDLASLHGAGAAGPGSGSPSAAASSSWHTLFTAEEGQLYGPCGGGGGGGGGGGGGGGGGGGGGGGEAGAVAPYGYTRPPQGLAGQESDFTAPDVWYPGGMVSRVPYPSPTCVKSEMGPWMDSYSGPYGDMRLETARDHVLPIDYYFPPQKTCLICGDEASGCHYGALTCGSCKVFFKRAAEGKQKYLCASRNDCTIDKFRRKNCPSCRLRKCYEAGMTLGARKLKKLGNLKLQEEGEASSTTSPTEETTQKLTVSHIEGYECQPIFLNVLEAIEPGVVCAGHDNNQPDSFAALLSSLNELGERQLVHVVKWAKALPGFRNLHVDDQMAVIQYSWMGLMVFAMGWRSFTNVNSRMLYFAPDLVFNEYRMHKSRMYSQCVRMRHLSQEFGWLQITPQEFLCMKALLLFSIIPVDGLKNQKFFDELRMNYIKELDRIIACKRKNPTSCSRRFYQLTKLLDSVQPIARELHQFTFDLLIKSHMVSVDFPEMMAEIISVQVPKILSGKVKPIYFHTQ

SMILES | Potency
CCOc1ccc(NC(C)=O)cc1 | inactive
CN(C)CCOC(c1ccccc1)c1ccccc1 | inactive
CCCCOC(=O)c1ccc(O)cc1 | inactive

test system: not listed separately; assay: qHTS assay to identify small molecule antagonists of the estrogen receptor beta (ER-beta) signaling pathway - cell viability counter screen (AID 1259382; active = well fitted cell-killing curve with a large enough effect in the repeat runs; note: nearly all actives have a fitted effect of over 55% in size; note: potency is the fitted concentration of half-maximal effect;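 for activity change, negative = cytotoxicity: HEK293T cells carrying ER-beta-UAS-bla reporter stimulated with estradiol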); settings: ER-beta-UAS-bla HEK293T viability, CellTiter-Glo luminescence, 16 h; series mostly up to 92.4 µM; activity change, negative = cytotoxicity: at the top concentration
How it was run: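 Readout: luminescence, CellTiter-Glo, same wells as bla assay. System: ER-beta-UAS-bla GripTite HEK293T, 2% charcoal-stripped FBS. Exposure: compounds plus 1nM 17-beta-estradiol, 16 hr, 37C.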

SMILES | Potency | activity change, negative = cytotoxicity
O=C(O)CC(O)C(=O)O (stereo not given) | inactive | –
CCOc1ccc(NC(C)=O)cc1 | inactive | –
CC(C)C(=O)Nc1ccc([N+](=O)[O-])c(C(F)(F)F)c1 | inactive | –
NC(=O)c1cccnc1 | inactive | –
COc1ccc(C(Cl)=C(c2ccc(OC)cc2)c2ccc(OC)cc2)cc1 | inactive | –
C=C(C)C(=O)OCC(C)O (stereo not given) | inactive | –
O=CC(=O)c1ccccc1 | – | -7.89% (inactive)
O=c1[nH]cc(F)c(=O)[nH]1 | 14.2 µM (active) and inactive | –
NS(=O)(=O)c1cc2c(cc1Cl)NCNS2(=O)=O | inactive | –
CN(C)CCOC(C)(c1ccccc1)c1ccccn1 (stereo not given) | inactive | –
CC(C)NCC(O)c1ccc(O)c(O)c1 (stereo not given) | inactive | –
Cc1cn([C@H]2C=C[C@@H](CO)O2)c(=O)[nH]c1=O | inactive | –
CCc1nc(N)nc(N)c1-c1ccc(Cl)cc1 | – | -21.9% (inactive)
C/C=C/C=C/C(=O)O | inactive | –
Nc1c(N=Nc2ccc(-c3ccc(N=Nc4cc(S(=O)(=O)O)c5ccccc5c4N)cc3)cc2)cc(S(=O)(=O)O)c2ccccc12 | – | -2.43% (inactive)
Nc1c2c(nc3ccccc13)CCCC2 | inactive | –
O=S1(=O)OC(c2ccc(O)cc2)(c2ccc(O)cc2)c2ccccc21 | inactive | –
CCCCCCCC(=O)OCC(COC(=O)CCCCCCC)OC(=O)CCCCCCC | inactive | –
NS(=O)(=O)O | inactive | –
Cc1c(C(=O)O)c(O)cc2c1C(=O)c1c(O)c([C@@H]3O[C@H](CO)[C@@H](O)[C@H](O)[C@H]3O)c(O)c(O)c1C2=O | inactive | –
CCCCCCCCCCCCCCCC[N+](C)(C)Cc1ccccc1 | 35.5 µM (active) and 17.5 µM (active) and 10.6 µM (active) | –
CC1(C)O[C@@H]2C[C@H]3[C@@H]4CCC5=CC(=O)C=C[C@]5(C)[C@@]4(F)[C@@H](O)C[C@]3(C)[C@]2(C(=O)CO)O1 | inactive | –
Nc1ccc(S(N)(=O)=O)cc1 | inactive | –
CN(C)CCOC(c1ccccc1)c1ccccc1 | inactive | –
CCCCOC(=O)c1ccc(O)cc1 | inactive | –
NC1CCCCC1 | inactive | –
CCN(CC)C(=O)c1cccc(C)c1 | inactive | –
CNNCc1ccc(C(=O)NC(C)C)cc1 | inactive | –
OC[C@H]1O[C@H](O[C@]2(CCl)O[C@H](CCl)[C@@H](O)[C@@H]2O)[C@H](O)[C@@H](O)[C@H]1Cl | inactive | –

molecular target: Estrogen receptor (Homo sapiens) (UniProt P03372); assay: qHTS assay to identify small molecule agonists of the estrogen receptor alpha (ER-alpha) signaling pathway in the presence of an antagonist (AID 1259383); settings: VM7Luc4E2 cells, ERE-luciferase, +ICI-182,780, 22 h; series mostly up to 92.4 µM; activation: at the top concentration; note: nearly all actives have a fitted effect of over 15% in size; note: potency is the fitted concentration of half-maximal effect; for activation: top concentration of the series differs between compounds
How it was run: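 Quantitative HTS confirmation: compounds titrated at 15 concentrations onto estrogen-deprived VM7Luc4E2 cells carrying a four-ERE luciferase construct, with ICI-182,780 present at 10.0nM final. Signal is luminescence after 22hr exposure.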

Sequence of Estrogen receptor (Homo sapiens) (P03372 whole entry, looked up): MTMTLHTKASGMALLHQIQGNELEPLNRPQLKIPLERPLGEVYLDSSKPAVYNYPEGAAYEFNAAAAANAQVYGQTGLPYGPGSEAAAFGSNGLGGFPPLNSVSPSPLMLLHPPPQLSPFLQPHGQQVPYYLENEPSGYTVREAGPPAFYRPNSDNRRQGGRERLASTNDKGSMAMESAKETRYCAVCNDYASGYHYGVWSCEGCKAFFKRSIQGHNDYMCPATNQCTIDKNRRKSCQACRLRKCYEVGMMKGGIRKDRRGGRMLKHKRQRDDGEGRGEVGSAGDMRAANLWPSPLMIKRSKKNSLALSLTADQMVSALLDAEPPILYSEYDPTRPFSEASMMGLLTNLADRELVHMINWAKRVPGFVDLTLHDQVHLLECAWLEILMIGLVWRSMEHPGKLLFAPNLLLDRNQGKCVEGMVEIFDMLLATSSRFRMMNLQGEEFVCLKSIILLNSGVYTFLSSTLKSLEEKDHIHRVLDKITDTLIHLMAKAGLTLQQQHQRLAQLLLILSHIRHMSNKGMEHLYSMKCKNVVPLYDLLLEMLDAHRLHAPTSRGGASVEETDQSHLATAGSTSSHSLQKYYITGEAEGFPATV

SMILES | Potency | activation
CCOc1ccc(NC(C)=O)cc1 | inactive | –
CC(C)C(=O)Nc1ccc([N+](=O)[O-])c(C(F)(F)F)c1 | inactive | –
NC(=O)c1cccnc1 | inactive | –
COc1ccc(C(Cl)=C(c2ccc(OC)cc2)c2ccc(OC)cc2)cc1 | 15.3 µM (active) and 8.41 µM (active) | –
C=C(C)C(=O)OCC(C)O (stereo not given) | inactive | –
O=CC(=O)c1ccccc1 | – | -0.194% (inactive)
O=c1[nH]cc(F)c(=O)[nH]1 | inactive | –
NS(=O)(=O)c1cc2c(cc1Cl)NCNS2(=O)=O | inactive | –
CCc1nc(N)nc(N)c1-c1ccc(Cl)cc1 | inactive | –
Nc1c2c(nc3ccccc13)CCCC2 | inactive | –
O=S1(=O)OC(c2ccc(O)cc2)(c2ccc(O)cc2)c2ccccc21 | inactive | –
CCCCCCCC(=O)OCC(COC(=O)CCCCCCC)OC(=O)CCCCCCC | inactive | –
Cc1c(C(=O)O)c(O)cc2c1C(=O)c1c(O)c([C@@H]3O[C@H](CO)[C@@H](O)[C@H](O)[C@H]3O)c(O)c(O)c1C2=O | inactive | –
CCCCCCCCCCCCCCCC[N+](C)(C)Cc1ccccc1 | inactive | –
CN(C)CCOC(c1ccccc1)c1ccccc1 | inactive | –
NC1CCCCC1 | 1.09 µM (active) and inactive | –
CCN(CC)C(=O)c1cccc(C)c1 | inactive | –

test system: not listed separately; assay: qHTS assay to identify small molecule agonists or antagonists of the thyroid stimulating hormone receptor (TSHR) signaling pathway - wild type cell line counter screen (AID 1259384); settings: HEK293 wild type, cAMP HTRF counter-screen; series mostly up to 92.4 µM; cAMP activity change: at the top concentration; note: potency is the fitted concentration of half-maximal effect
How it was run: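 Wild-type HEK293 cells were plated 18 h at 37 C/5% CO2, pin-dosed with compound plus Ro20-1724 medium, held 30 min at room temperature, then given cAMP-d2 and anti-cAMP-cryptate; fluorescence was read after 1 h. Fifteen concentrations, triplicate.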

SMILES | Potency | cAMP activity change
O=C(O)CC(O)C(=O)O (stereo not given) | inactive | –
CCOc1ccc(NC(C)=O)cc1 | inactive | –
CC(C)C(=O)Nc1ccc([N+](=O)[O-])c(C(F)(F)F)c1 | inactive | –
NC(=O)c1cccnc1 | inactive | –
C=C(C)C(=O)OCC(C)O (stereo not given) | inactive | –
O=CC(=O)c1ccccc1 | – | 5.64% (inactive)
O=c1[nH]cc(F)c(=O)[nH]1 | inactive | –
NS(=O)(=O)c1cc2c(cc1Cl)NCNS2(=O)=O | inactive | –
CN(C)CCOC(C)(c1ccccc1)c1ccccn1 (stereo not given) | inactive | –
CC(C)NCC(O)c1ccc(O)c(O)c1 (stereo not given) | 4.98 nM (active) and 5.87 nM (active) and 5.7 nM (active) | –
Cc1cn([C@H]2C=C[C@@H](CO)O2)c(=O)[nH]c1=O | inactive | –
C/C=C/C=C/C(=O)O | inactive | –
Nc1c2c(nc3ccccc13)CCCC2 | inactive | –
CCCCCCCC(=O)OCC(COC(=O)CCCCCCC)OC(=O)CCCCCCC | inactive | –
Nc1ccc(S(N)(=O)=O)cc1 | inactive | –
CN(C)CCOC(c1ccccc1)c1ccccc1 | inactive | –
CCCCOC(=O)c1ccc(O)cc1 | inactive | –
NC1CCCCC1 | inactive | –
CCN(CC)C(=O)c1cccc(C)c1 | inactive | –
CNNCc1ccc(C(=O)NC(C)C)cc1 | inactive | –
OC[C@H]1O[C@H](O[C@]2(CCl)O[C@H](CCl)[C@@H](O)[C@@H]2O)[C@H](O)[C@@H](O)[C@H]1Cl | inactive | –

— PubChem BioAssay (Tox21)
